Source: PubChem BioAssay (EPA / NIEHS)
Calls of active or inactive are those of the source. Rule for the calls: active = hit-call score of the fitted dose curve at least 0.9, where 1 is the maximum; inactive = score below 0.9.

Assays:
Conditions in all cases: mRNA level, 48 h; actives raise or lower the signal
[1] = read-out: ABC Transporter (ABCB11), ABCB11 (gene 8647); assay: LTEA_HepaRG_ABCB11: Life Technologies and Expression Analysis (LTEA) Assay for ABC Transporter (ABCB11) using HepaRG (AID 2283463)
Summary of the method: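 Using HepaRG cultures held in 0.5% DMSO, chemicals were tested at half-log dilutions from 100 uM for 48 h. Induction or suppression of ABCB11 mRNA, normalized to ACTB, GAPDH and POLR2A, was fitted bidirectionally against vehicle.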

[2] = read-out: ABC Transporter (ABCC2), ABCC2 (gene 1244); assay: LTEA_HepaRG_ABCC2: Life Technologies and Expression Analysis (LTEA) Assay for ABC Transporter (ABCC2) using HepaRG (AID 2283464)
Summary of the method: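 Endpoint is ABCC2 transcript level from qRT-PCR, normalized to three housekeeping genes and fitted bidirectionally relative to DMSO. Human HepaRG cells received test chemical for 48 h at up to 100 uM (8 points, half-log steps, 0.5% DMSO), duplicate wells.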

[3] = read-out: Broad substrate specificity ATP-binding cassette transporter ABCG2 (Homo sapiens) (UniProt Q9UNQ0); assay: LTEA_HepaRG_ABCG2: Life Technologies and Expression Analysis (LTEA) Assay for ABC Transporter (ABCG2) using HepaRG (AID 2283465)
Summary of the method: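 Gene expression of ABCG2 in HepaRG liver cells is quantified by qRT-PCR following 48 h exposure across an eight-point series topping at 100 uM. Values come from bidirectional fitting relative to DMSO vehicle.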

[4] = read-out: Peroxisomal acyl-coenzyme A oxidase 1 (ACOX1) gene, ACOX1 (gene 51); assay: LTEA_HepaRG_ACOX1: Life Technologies and Expression Analysis (LTEA) Assay for Peroxisomal acyl-coenzyme A oxidase 1 (ACOX1) gene using HepaRG (AID 2283467)
Summary of the method: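 Human HepaRG hepatic cultures, 48 h treatment with test chemicals up to 100 uM. ACOX1 expression read by qRT-PCR relative to 0.5% DMSO vehicle.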

[5] = read-out: Alkaline Phosphatase, Placental (ALPP) gene, ALPP (gene 250); assay: LTEA_HepaRG_ALPP: Life Technologies and Expression Analysis (LTEA) Assay for Alkaline Phosphatase, Placental (ALPP) gene using HepaRG (AID 2283468);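 for AC50: differentiated human HepaRG liver cells in serum-free induction medium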
Summary of the method: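 ALPP transcript level, measured by qRT-PCR and normalized to three housekeeping genes (ACTB, GAPDH, POLR2A), after 48 h dosing of differentiated HepaRG in serum-free induction medium. Top concentration 100 uM with half-log dilutions (8 points, 0.5% DMSO, duplicates); bidirectional fitting relative to DMSO.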

[6] = read-out: Bcl-2 (BAD) gene, BAD (gene 572); assay: LTEA_HepaRG_BAD: Life Technologies and Expression Analysis (LTEA) Assay for Bcl-2 (BAD) gene using HepaRG (AID 2283469)
Summary of the method: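 Activity values reflect up- or down-regulation of BAD mRNA in human HepaRG hepatic cells treated 48 h in serum-free medium, with eight-point half-log dosing capped at 100 uM and 0.5% DMSO vehicle.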

[7] = read-out: Bcl-2 (BAX) gene, BAX (gene 581); assay: LTEA_HepaRG_BAX: Life Technologies and Expression Analysis (LTEA) Assay for Bcl-2 (BAX) gene using HepaRG (AID 2283470)
Summary of the method: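 Gene expression measured by Fluidigm qRT-PCR with three housekeeping genes for normalisation. HepaRG cells, plated 48 h beforehand, treated 48 h at up to 100 uM (8-point, half-log) in 0.5% DMSO. Bidirectional fitting versus DMSO.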

[8] = read-out: adenosine kinase (ADK) gene, ADK (gene 132); assay: LTEA_HepaRG_ADK: Life Technologies and Expression Analysis (LTEA) Assay for adenosine kinase (ADK) gene using HepaRG (AID 2283471)
Summary of the method: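 Read-out is ADK transcript level measured by qRT-PCR and normalised to three housekeeping genes. Cells are human HepaRG, dosed for 48 h at up to 100 uM in 0.5% DMSO. Gain or loss of signal is fitted against DMSO controls.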

[9] = read-out: Alpha-fetoprotein (AFP) gene, AFP (gene 174); assay: LTEA_HepaRG_AFP: Life Technologies and Expression Analysis (LTEA) Assay for Alpha-fetoprotein (AFP) gene using HepaRG (AID 2283472)
Summary of the method: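 AFP transcript measured by TaqMan qRT-PCR with three housekeeping genes for normalization, after 48 h chemical treatment of HepaRG cells (top 100 uM, half-log steps, 0.5% DMSO). Gain or loss fitted against vehicle.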

[10] = read-out: ATP-citrate lyase (ACLY), ACLY (gene 47); assay: LTEA_HepaRG_ACLY: Life Technologies and Expression Analysis (LTEA) Assay for ATP-citrate lyase (ACLY) using HepaRG (AID 2283466)
Summary of the method: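 ACLY expression changes in human HepaRG liver cells are quantified by qRT-PCR after 48 h exposure to test chemicals (maximum 100 uM, half-log steps). Values are fitted in both directions relative to 0.5% DMSO vehicle.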

Broad substrate specificity ATP-binding cassette transporter ABCG2 (Homo sapiens), sequence (Q9UNQ0 whole entry, looked up): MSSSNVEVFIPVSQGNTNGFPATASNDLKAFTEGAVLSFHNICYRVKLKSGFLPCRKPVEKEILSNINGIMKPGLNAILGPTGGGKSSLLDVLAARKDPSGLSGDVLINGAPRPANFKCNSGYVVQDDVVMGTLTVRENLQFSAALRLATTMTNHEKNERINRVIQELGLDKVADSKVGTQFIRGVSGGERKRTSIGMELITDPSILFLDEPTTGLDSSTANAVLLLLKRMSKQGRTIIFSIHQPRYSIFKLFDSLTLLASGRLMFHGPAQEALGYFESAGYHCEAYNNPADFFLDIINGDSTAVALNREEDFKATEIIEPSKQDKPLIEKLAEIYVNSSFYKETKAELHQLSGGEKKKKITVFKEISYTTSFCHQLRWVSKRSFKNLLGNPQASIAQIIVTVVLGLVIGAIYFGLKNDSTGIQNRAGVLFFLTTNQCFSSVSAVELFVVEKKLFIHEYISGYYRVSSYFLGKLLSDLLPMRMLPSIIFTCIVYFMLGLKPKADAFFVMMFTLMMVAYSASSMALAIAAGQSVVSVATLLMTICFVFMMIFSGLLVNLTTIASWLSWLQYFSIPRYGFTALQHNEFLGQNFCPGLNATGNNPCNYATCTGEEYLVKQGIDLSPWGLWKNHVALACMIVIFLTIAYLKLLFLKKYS

| SMILES | AC50 [1] | outcome [2] | outcome [3] | outcome [4] | AC50 [5] | outcome [6] | outcome [7] | outcome [8] | AC50 [9] | AC50 [2] | outcome [10] | AC50 [4] | AC50 [7] | AC50 [8] | outcome [9] | outcome [1] | AC50 [10] | outcome [5] | AC50 [3] |
| --- | --- | --- | --- | --- | --- | --- | --- | --- | --- | --- | --- | --- | --- | --- | --- | --- | --- | --- | --- |
| O=C(NO)C1(NS(=O)(=O)c2ccc(Oc3ccc(F)cc3)cc2)CCOCC1 | 82.8 µM (active) | inactive | inactive | inactive | 60.9 µM (active) | inactive | inactive | inactive | 70.2 µM (active) |  |  |  |  |  |  |  |  |  |  |
| c1ccc(C(O[C@@H]2CCCN(CCc3ccc4c(c3)OCO4)C2)c2ccccc2)cc1 | 76.8 µM (active) |  | inactive |  | 68.5 µM (active) | inactive |  |  |  | 79.7 µM (active) | inactive | 75.9 µM (active) | 80.1 µM (active) | 90.7 µM (active) | inactive |  |  |  |  |
| CC[C@H](C)C(=O)O[C@H]1C[C@H](O)C=C2C=C[C@H](C)[C@H](CC[C@@H](O)C[C@@H](O)CC(=O)O)[C@H]21 |  | inactive | inactive | inactive |  | inactive | inactive | inactive |  |  |  |  |  |  | inactive | inactive | 9.05 µM (active) | inactive |  |
| CC(C)c1nnc2ccc(-c3ocnc3-c3cc(F)ccc3F)cn12 | 81 µM (active) | inactive |  | inactive | 39.6 µM (active) | inactive | inactive | inactive | 50 µM (active) |  | inactive |  |  |  |  |  |  |  | 0.384 µM (active) |
| OCCNCCO |  | inactive | inactive | inactive | 50 µM (active) | inactive | inactive | inactive | 50 µM (active) |  | inactive |  |  |  |  |  |  |  |  |
| CCCCCCCC/C=C\CCCCCCCC(=O)OC[C@@H](O)[C@H]1OC[C@H](O)[C@H]1O |  | inactive | inactive | inactive |  | inactive | inactive | inactive |  |  | inactive |  |  |  | inactive | inactive |  | inactive |  |
| CCCC(CCC)C(=O)O |  | inactive | inactive | inactive |  | inactive | inactive | inactive |  |  | inactive |  |  |  | inactive | inactive |  | inactive |  |
| COS(C)(=O)=O |  | inactive | inactive | inactive |  | inactive | inactive | inactive |  |  | inactive |  |  |  | inactive |  |  | inactive |  |
| C[C@@H](Oc1ccc(CNC(=O)c2cccnc2Oc2ccc3c(c2)OCO3)c(F)c1)C(=O)O |  | inactive | inactive | inactive |  | inactive | inactive | inactive |  |  | inactive |  |  |  | inactive | inactive |  | inactive |  |
| C=CCc1cc(S(=O)(=O)c2ccc(O)c(CC=C)c2)ccc1O | 81.6 µM (active) |  | inactive |  | 50 µM (active) | inactive | inactive | inactive | 79.1 µM (active) | 50 µM (active) | inactive | 79.8 µM (active) |  |  |  |  |  |  |  |
| CNC(C)=O |  | inactive | inactive | inactive |  | inactive | inactive | inactive |  |  | inactive |  |  |  | inactive | inactive |  | inactive |  |
| c1ccc2cc3ccccc3cc2c1 | 71.7 µM (active) | inactive | inactive | inactive |  | inactive | inactive | inactive |  |  | inactive |  |  |  | inactive |  |  | inactive |  |
| OCCOCCOCCO |  | inactive | inactive | inactive |  | inactive | inactive | inactive |  |  | inactive |  |  |  | inactive |  |  | inactive |  |
| Nc1ccn([C@@H]2O[C@H](CO)[C@@H](O)[C@@H]2O)c(=O)n1 |  | inactive | inactive | inactive |  | inactive | inactive | inactive |  |  | inactive |  |  |  | inactive |  |  | inactive |  |
| CCn1nc(C)c2c1C(=O)NCC(c1ccc(O)cc1)=N2 |  | inactive | inactive | inactive |  | inactive | inactive | inactive |  |  | inactive |  |  |  | inactive | inactive |  | inactive |  |
| CCCCCCCCCC |  | inactive | inactive | inactive |  | inactive | inactive | inactive |  |  | inactive |  |  |  | inactive | inactive |  | inactive |  |
| CC(C)C(=O)Nc1ccc([N+](=O)[O-])c(C(F)(F)F)c1 | 25.3 µM (active) |  | inactive |  | 50 µM (active) | inactive |  | inactive | 58.5 µM (active) | 34.3 µM (active) |  | 72.4 µM (active) | 50 µM (active) |  |  |  | 17.6 µM (active) |  |  |
